Results as given in PubChem BioAssay (NCI).
Several values for one entry are separate records, joined by “and”; a condition that tells them apart may be missing. Equal entries are not always repeated. About 83,000 compounds went through this panel and 20% of them were active in at least one assay; those are over-represented in the sample as a whole.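 Cell lines were cultured in 96-well plates, exposed to a single compound concentration, and assessed for percent growth 48 hours later.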 Activity calls are given as the source filed them. The calls were made as follows: active = growth percent below 10; inactive = the rest.

These molecules were tested on MDA-MB-468 breast (assay: NCI-60 one-dose screen, 48 h (100 = growth as untreated, 0 = no growth, -100 = all killed)). Settings: 10 µM unless noted.

| SMILES | growth |
| --- | --- |
| Cc1onc(-c2c(F)cccc2Cl)c1-c1ncc(-c2ccc(Cl)cc2)o1 | 66.2% (inactive) and 23.7% (inactive) |
| Cc1nn(-c2ccccc2)c(N2CCOCC2)c1/C=N/N=c1\sc2ccccc2n1C | 71.6% (inactive) |
| c1coc(-c2c3ccc(=[N+]4CCCCC4)cc-3oc3cc(N4CCCCC4)ccc23)c1 | -88.6% (active) |
| COc1ccc([C@@H]2c3[nH]c4ccccc4c3CC3C(=O)N(C4CCN(Cc5c(F)cccc5F)CC4)CC(=O)N32)c(OC)c1 (stereo not given in full) | 40.6% [5.26 µM] (inactive) |
| COc1cc(/C=C/C(=O)c2cc(OC)c(OC)c(OC)c2)ccc1Oc1nc(NCCO)nc(N2CCOCC2)n1 | -20.8% (active) |
| CC(=O)OCC1CCCO1 (stereo not given) | 105% (inactive) |
| N/C(=N\C(N)=N\c1nc2ccccc2s1)c1cccc(Br)c1 | 90.6% (inactive) |
| CCOC(=O)C/C(=N\Nc1cc(=O)[nH]c2ccc(Cl)cc12)C(=O)OCC | 98.6% (inactive) |
| Cc1ccccc1CC(N)C(=O)O (stereo not given) | 117% (inactive) |
| O=S(=O)(/N=C1C=C/C(=N\S(=O)(=O)c2ccccc2)c2ccccc2\1)c1ccccc1 | 79.3% (inactive) |
| O=C(Nc1nc(-c2ccc(Cl)cc2)cs1)c1cc(O)c(O)c(O)c1 | 55.8% (inactive) |
| CC(=O)Nc1nc(C(=O)N2N=C(C)/C(=C/c3cccs3)C2=O)cs1 | 103% (inactive) |
| Nc1[nH][nH]c(=O)c1N=Nc1ccccc1 | 105% (inactive) and 98.5% (inactive) |
| O=S(=O)(Cc1ccccc1)c1nc2ccccc2s1 | 76.8% (inactive) |
| COc1c(B(O)O)cc(C)cc1-c1nc2ccc3[nH]ncc3c2c2c1CCCC2 | 28.2% (inactive) |
| O=C(NC1CCCCCC1)c1ccc2c(=O)n3c(nc2c1)CCCCC3 | 81.2% (inactive) |
| COC(=O)c1cc2c(n1Cc1ccccc1)-c1oncc1CCC2 | 63.5% (inactive) |
| O=C(c1cccs1)c1ccccc1Cc1ccccc1 | 100% (inactive) |
| O=C1c2cccc3c(-c4ccc(-c5nc6c7ccccc7c7ccccc7c6[nH]5)cc4)ccc(c23)C(=O)N1CCN1CCNCC1 | 81.5% (inactive) |
| CCN(CC)CCO/N=C1\CC(c2ccc(OC)c(OC)c2)Oc2ccccc21 (stereo not given) | 80.1% (inactive) |

| SMILES | growth |
| --- | --- |
| COc1ccc(-c2cc(=O)c3c(O)cc(O)cc3o2)cc1 | 121% (inactive) and 96.2% (inactive) |
| COc1cc(/C=C/C(=O)c2ccc(Nc3ncnc4ccccc34)cc2)cc(OC)c1 | 28.8% (inactive) |
| CNC(=O)c1cncc(Cn2nc(C)c(NC(=O)c3ccc(COc4ccc(C(F)(F)F)cc4C)cc3)c2C)c1 | 10.7% (inactive) |
| COc1ccc(NC(=O)c2sc3nc(C)c(C(=O)CCc4cccc(OC)c4)cc3c2N)cc1 | 29.6% (inactive) |
| CC/C(=C(/c1ccc(OCCN(C)C)cc1)c1ccc(OC(=O)CCC(=O)c2c(C)[nH]c(/C=C3\N=C(c4ccc[nH]4)C=C3OC)c2C)cc1)c1ccccc1 | 53.4% (inactive) |
| CC(=O)Nc1nc2c(s1)CCc1c-2cn(S(=O)(=O)c2ccccc2)c1-c1ccccc1 | 61.6% (inactive) |
| NC(N)=N/N=C/c1cccc(Cl)c1Cl | 18.1% (inactive) |
| CC(C)CC(CC1=CCC2CC1C2(C)C)C1=C(O)C(C)(C)C(=O)C(C)(C)C1=O (stereo not given) | 6.32% (active) |
| Cc1ccc(-c2nc3nc(-c4ccccc4)nc(N4CCCNCC4)c3o2)cc1 | -67.5% (active) |
| O=C(NCc1cccc(CNC(=O)Nc2nc3ccccc3[nH]2)c1)Nc1nc2ccccc2[nH]1 | -20.2% (active) |
| COc1ccc(C2c3ccc4ccccc4c3Oc3ncn(CCCn4ccnc4)c(=N)c32)cc1OC (stereo not given) | 47.5% (inactive) |
| COC(=O)c1ccc2[nH]c(O)c(C(=Nc3ccc(N(C)C(=O)CN4CCN(C)CC4)cc3)c3ccc([N+](=O)[O-])cc3)c2c1 | 85.9% (inactive) |
| CC1=C2CC/C(C)=C/CC[C@]3(C)O[C@H]3CC/C(C)=C/[C@H]2OC1 | 98.6% (inactive) |
| CCOC(=O)C1=C(c2ccccc2)N=C2SC=C(c3cccc([N+](=O)[O-])c3)N2C1c1ccc(O)cc1 (stereo not given) | 93.7% (inactive) |
| CNC(C)=O | 102% (inactive) |
| O=Nc1c(O)c(Cl)cc2ccccc12 | -7.81% (active) |
| O=C1Nc2cc(-c3ccc(NS(=O)(=O)c4ccccc4)cc3)ccc2/C1=C/c1ccc[nH]1 | -7.8% (active) |
| COc1cc2ncnc(Nc3ccc(S(=O)(=O)Nc4nccs4)cc3)c2cc1OCCCN1CCCC1 | 99.2% (inactive) |
| COc1ccc(-c2ccc(C)n2-c2ccc(-c3nc4cc(Cl)ccc4s3)cc2)cc1 | -30.7% (active) |
| CCOC(=O)c1cocc1C(=O)O | 103% (inactive) |
